Sfp inh: blocks B. subtilis Sfp PPTase activity; Biochemical Sfp PPTase activity, qHTS; Potency, µM, for the others: largest response in the series, negative = inhibition, actives largely listed as inhibitors; actives 3.5% (n = 310,000); AID 1490;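 also: the enzyme is Sfp with the accession as filed and its product quenches rhodamine fluorescence; 0% = enzyme reaction without inhibitor and -100% = no enzyme wells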
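Fluorescence-quenching assay: 15 nM Sfp-PPTase preincubated 15 min at room temperature with compound, then 5 uM rhodamine-CoA and 12.5 uM BHQ-2-labelled YbbR peptide added. Fluorescence (ex 525/em 598 nm) read at start and after 30 min; difference gives rate.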
RORgamma inh: ROR gamma (mouse) transcription inhibition; P51450; Drosophila S2 Gal4-RORgamma UAS-luciferase reporter, 20 h; Potency, µM (doses to about 53.6 µM), without a hit: top-dose activity change, negative = inhibition, hits mostly inhibitors; actives 5.4% (n = 310,000); also: nearly all actives have a fitted effect of over 60% in size
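Stable Schneider cell line, Gal4 DNA-binding domain fused to ROR gamma, UAS-luciferase. Cmpd 1 hr RT → CuSO4 700 uM final → 20 hr RT → luciferase reagent 10 min → luminescence.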
ALDH1A1 inh: inhibitors of human aldehyde dehydrogenase 1A1. P00352. Purified ALDH1A1, NADH fluorescence, propionaldehyde substrate. Potency, µM (series often up to 75.3 µM), without a hit: at the top dose activity, negative = inhibition, most hits filed as inhibitors. actives 7.3% (n = 220,000); active = well fitted inhibition curve with a large enough effect, not every such curve was filed as active; inconclusive = small, poorly fitted or top-dose-only effect, or another doubt; inactive = no such curve, though single readings can be large or run the other way;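 also: plate controls were no enzyme wells and a reference inhibitor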
Target sequence (P00352 whole entry, looked up): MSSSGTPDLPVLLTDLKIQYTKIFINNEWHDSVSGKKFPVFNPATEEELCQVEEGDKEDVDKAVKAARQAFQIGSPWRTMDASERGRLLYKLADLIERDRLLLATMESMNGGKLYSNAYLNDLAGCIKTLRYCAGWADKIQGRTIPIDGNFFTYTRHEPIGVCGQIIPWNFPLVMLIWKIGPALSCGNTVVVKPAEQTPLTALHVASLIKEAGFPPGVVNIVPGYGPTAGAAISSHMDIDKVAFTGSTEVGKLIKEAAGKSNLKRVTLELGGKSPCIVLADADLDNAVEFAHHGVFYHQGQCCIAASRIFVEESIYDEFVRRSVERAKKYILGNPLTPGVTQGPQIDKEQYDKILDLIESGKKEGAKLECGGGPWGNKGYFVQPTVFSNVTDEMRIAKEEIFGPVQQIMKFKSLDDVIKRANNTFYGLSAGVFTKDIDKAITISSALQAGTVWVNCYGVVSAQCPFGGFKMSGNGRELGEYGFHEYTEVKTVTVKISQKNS
Gal4-VP16 FLuc: Gal4-VP16 reporter inhibition counter-screen | actives 3.5% (n = 310,000) | Potency, µM (series often up to 53.6 µM), for the others: top-dose activity, negative = inhibition, usual class: inhibitors | Drosophila S2 Gal4-VP16 UAS-luciferase, luminescence, 20 h;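 also: Gal4-VP16 expression switched on by copper sulfate through the metallothionein promoter; nearly all actives have a fitted effect of over 50% in size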
PLK1 PBD block: inhibitors of human PLK1 polo-box domain binding; P53350; Plk1 PBD binding of FITC phosphopeptide, fluorescence polarization; Potency, µM, for inactives: max response, negative = inhibition, hits mostly inhibitors; actives 2.8% (n = 360,000); also: series mostly up to about 57 µM; nearly all actives have a fitted effect of over 65% in size
Starred values were filed as active, the others as inactive; ? = inconclusive; nt = no result shown; ! = not active in a repeat; [ ] = another dose, or the depositor's remark. This is a sample that favours compounds with a hit; in the whole collection about 12% have one here. Unless noted, calls follow the shape of the dose curve; as a rule, active = well fitted curve in the direction sought with a large enough effect; inconclusive = small, poorly fitted or top-dose-only effect, or another doubt; inactive = no such curve, though single readings can be large; an effect the other way counts as inactive or inconclusive. Unless noted, % is scaled to controls: 0 for no effect and ±100 for the full control effect; potency is read from the fitted curve at half-maximal effect.

SMILES	Sfp inh	RORgamma inh	ALDH1A1 inh	Gal4-VP16 FLuc	PLK1 PBD block
CCOc1cccc(-c2cc(C(=O)N/N=C/c3ccc(OC)c(CN4CCOCC4)c3)c3ccccc3n2)c1	-5.4%	15.8µM*	?	?	-12.6%
CCOC(=O)N1CCC(N2CCN(Cc3ccccc3)C(CCO)C2)CC1 (stereo not drawn)	-0.2%	-0.1%	?	0.7%	-6.0%
CC(=O)N1N=C(c2ccc(Br)cc2)CC1c1ccc(Br)cc1 (stereo not drawn)	nt	nt	nt	nt	0.1%
CCCC1=NN(c2ccc([N+](=O)[O-])cc2)C(=O)/C1=C\N(C)C	5.4%	21.4%	?	15.4%	-1.0%
CCc1cccc(CC)c1N(COC)C(=O)Cn1c(C(C)O)nc2ccccc21 (stereo not drawn)	89.1µM*	44.4%	3.7%	-4.9%	0.9%
CC(=O)CCc1ccc(OCC(=O)Nc2cccc(S(=O)(=O)N(C)c3ccccc3)c2)cc1	nt	nt	nt	nt	-6.2%
Cn1c(COc2ccccc2Br)nc2ccccc21	5.0%	12.6µM*	nt	?	-2.8%
C/C(=N/S(=O)(=O)c1ccc(Cl)c(Cl)c1)OCC(C)(C)C	nt	nt	5.2%[13.5 µM]	nt	nt
COc1ccc(S(=O)(=O)N2CCCCC2c2cc(C(=O)Nc3ccc4c(c3)OCO4)no2)cc1 (stereo not drawn)	nt	nt	nt	nt	1.5%
O=C1OCCC1S(=O)(=O)c1ccc2ccccc2c1 (stereo not drawn)	6.2%	-14.5%	-2.7%	-7.9%	-8.5%
COC(=O)c1cc(C#N)c(SCc2ccccc2)nc1C	-24.6%	7.5%	?	4.8%	1.6%
Clc1ccccc1-c1nnc2sc(-c3ccncc3)nn12	-5.2%	?	-4.9%	3.9%	26.7µM*
CCOC(=O)N1CCN(C(=O)CSc2nnc(-c3ccc(Cl)s3)o2)CC1	22.2%	0.4%	0.5%	4.0%	nt
O=C(NC(=S)Nc1ccc(NC(=O)c2ccccc2)cc1)c1ccc(F)cc1	13.7%	-39.1%	nt	-2.5%	-15.5%
Cc1ccccc1N=C1NN=C(c2ccccc2F)CS1	16.4%	-80.9%	?	?	-18.4%
CC(=O)Oc1ccc(N2C(=O)C3C(C2=O)C2C=CC3C23CC3)cc1[N+](=O)[O-] (stereo not drawn)	-16.6%	-27.5%	7.94µM*	-10.2%	-11.0%
COC(=O)c1cccc(NC(=O)c2cccnc2C(=O)O)c1C	79.4µM*	25.4%	?	1.5%	-14.2%
CN(C)c1ccc2c(-c3ccccc3)c3ccc(=[N+](C)C)cc-3oc2c1	?	?	nt	3.16µM*	nt
COc1ccc(C(C)=O)cc1CC(=O)NC1CCCCCC1	2.8%	-11.9%	nt	3.6%	-6.0%
Cc1cccc(C(=O)NC(=S)Nc2ccccc2C(=O)O)c1	?	1.4%	?	-9.6%	?
CC1=C(CC/C(C)=N/NC(N)=S)C(C)(C)CCC1	44.7µM*	1.78µM*	28.2µM*	2.82µM*	?
COc1cc(OC)cc(C(=O)Nc2ccc(CN3CCCCC3)cc2)c1	21.7%	10.9%	10.3%	-0.3%	-7.3%
CCC1CSC(Nc2ccc(C(=O)/C=C/c3ccc(Oc4ccccc4)cc3)cc2)=N1 (stereo not drawn)	-15.8%	15.8µM*	-16.0%	?	-1.3%
Cc1nc(NCCO)c2nc(-c3ccccc3)n(CCCN(C)C)c2n1	38.2%	-16.2%	?	-6.1%	nt
COc1ccccc1-c1nn2c(C3COc4ccccc4O3)nnc2s1 (stereo not drawn)	20µM*	-17.0%	?	-2.1%	11.9µM*
SMILES	Sfp inh	RORgamma inh	ALDH1A1 inh	Gal4-VP16 FLuc	PLK1 PBD block
CCOC(=O)N1CCN(C(=O)c2cc3cc(OC)c(OC)cc3[nH]2)CC1	10.7%	5.4%	nt	0.1%	1.4%
O=C(N/N=C/c1ccccn1)c1cc(-c2ccncc2)nc2ccccc12	2.9%	8.91µM*	4.1%	?	-3.6%
COc1ccccc1NC(=S)NC1CCC(CC2CCC(NC(=S)Nc3ccccc3OC)CC2)CC1 (stereo not drawn)	9.8%	3.55µM*	-14.9%	3.16µM*	-4.3%
Cc1ccn2c(c1)nc(=S)n2C(=O)c1ccccc1	-17.1%	3.98µM*	?	2.51µM*	21.2µM*
Nc1nc(SCC(=O)N2CCOCC2)[nH]c(=O)c1-c1ccccc1	21.1%	-13.1%	-13.8%	6.3%	2.0%
COc1ccccc1CNC(=S)Nc1ccc(S(N)(=O)=O)cc1	?	2.1%	nt	-1.5%	21.2µM*
CC(=O)CSc1nnc(-c2ccc3c(c2)OCO3)o1	13.7%	12.6µM*	11.0%	15.8µM*	-6.0%
Cc1ccc(NC(=S)NCCc2ccccc2)c(C)c1	-15.6%	2µM*	?	3.55µM*	-11.4%
Cc1nnc(N/N=C/c2cc([N+](=O)[O-])c(N3CCC(C)CC3)cc2N2CCC(C)CC2)n1N	?	15.8µM*	7.08µM*	?	-12.1%
CCn1c2ccccc2c2cc(/C=N/NC(=O)c3ccccc3)ccc21	27.1%	8.91µM*	?	?	-7.1%
Cc1ccc(S(=O)(=O)NNC(=S)Nc2cccc(C)c2C)cc1	16.4%	5.01µM*	nt	?	-1.0%
NC(=O)C(=O)O	nt	nt	-2.7%	nt	nt
CCOC(=O)Cc1csc(N/N=C/c2ccc(C(F)(F)F)cc2)n1	-7.0%	0.708µM*	9.5%	?	5.3%
S=C(NC1CC1)NC1CCCc2ccccc21 (stereo not drawn)	19.6%	2.24µM*	8.2%	?	-8.6%
COc1ccccc1NS(=O)(=O)c1cc(NC(C)=O)ccc1N1CCCCC1	44.7µM*	3.6%	8.91µM*	-0.6%	9.47µM*
CC[C@@H](c1ccccc1)n1c(=O)n2n(c1=O)[C@H]1[C@H](O)[C@H]3O[C@@H]3/C(=N/OCc3ccccc3)[C@@H]1CC2	0.5%	-1.6%[10 µM]	1.0%[13.5 µM]	-1.4%[10 µM]	nt
C=CCC(NCc1ccccc1)c1ccc(C)o1 (stereo not drawn)	nt	nt	nt	nt	10.6µM*
CCC(C)NC(=S)Nc1ccccc1OC (stereo not drawn)	6.2%	4.8%	-7.5%	-1.2%	-6.0%

From PubChem BioAssay
